Test results reported in PubChem BioAssay (EPA / NIEHS).
Records with an inconclusive call do not appear. The source made the active and inactive calls. The calls were made as follows, unless noted: active = hit-call score of the fitted dose curve at least 0.9, where 1 is the maximum; inactive = score below 0.9.

Tests used:
[1] = ACEA_ER_80hr: ACEA Biosciences xCELLigence Real-Time Cell Analysis on Estrogen Receptor Agonism for Proliferation (AID 2282667; active = hit-call score of the fitted dose curve at least 0.9, where 1 is the maximum); settings: T47D proliferation, impedance (xCELLigence), 80 h
Outline: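 Cell-growth kinetics were measured by impedance in T47D cells treated continuously with compound (top 100 uM final, 1:4 steps, 8 points). Activity at 80 h was scored as signal gain over the DMSO baseline.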

[2] = APR_HepG2_CellCycleArrest_24hr: Apredica 24-hour HepG2 Assay for Cell Cycle Arrest (AID 2282905); settings: imaging, actives raise or lower the signal;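 also: cell cycle arrest scored as ratio of 2N to 4N nuclear DNA content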
Outline: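 Compounds (0.39 to 200 uM, final DMSO 0.5% v/v) are applied to HepG2 cells for 24 hours; cells are then fixed, permeabilized and nuclei labeled with Hoechst 33342. Automated imaging measures DNA content, and activity is fitted in both directions against DMSO.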

[3] = APR_HepG2_NuclearSize_24hr: Apredica 24-hour HepG2 Assay for Nuclear Size (AID 2282907); settings: high-content imaging, actives raise or lower the signal
Outline: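 Nuclear size is measured by fluorescence high-content imaging of Hoechst-labelled HepG2 nuclei after 24 hr of treatment (0.39–200 uM, 0.5% DMSO). Cells are fixed in 3.7% formaldehyde before staining, and DMSO serves as the baseline for bidirectional curve fitting.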

[4] = APR_HepG2_CellLoss_24hr: Apredica 24-hour HepG2 Assay for Cell Loss (AID 2282908); settings: high-content imaging;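 as to AC50: fit in both directions so a hit may be cell loss or gain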
Outline: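 Nuclear count serves as the viability measure: treated cells are fixed, permeabilized and labelled with Hoechst 33342, and six images per well are analysed to identify valid nuclei. Doses span 0.39–200 uM, and activity in either direction is scored against DMSO.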

[5] = APR_HepG2_MicrotubuleCSK_24hr: Apredica 24-hour HepG2 Assay for Microtubule CSK Stabilty (AID 2282909); settings: HepG2 microtubule cytoskeleton imaging, actives raise or lower the signal
Outline: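 Compounds were applied to HepG2 cells for 24 hours across 0.39–200 uM in duplicate, with final DMSO at 0.5% v/v. Fixed, permeabilized cells were labeled for alpha-tubulin and nuclei, and tubulin fluorescence was quantified by imaging, fitted bidirectionally against DMSO.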

[6] = APR_HepG2_MitoticArrest_24hr: Apredica 24-hour HepG2 Assay for Mitotic Arrest (AID 2282910); settings: high-content imaging, actives raise or lower the signal
Outline: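 HepG2, 24 hr dosing, 0.39–200 uM, 0.5% DMSO final. Formaldehyde-fixed, Triton-permeabilised, anti-phospho-histone H3 plus Hoechst. ArrayScan imaging at 20x; bidirectional fit vs DMSO baseline.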

[7] = APR_HepG2_MitoMass_24hr: Apredica 24-hour HepG2 Assay for Mitochondrial Mass (AID 2282912); settings: high-content imaging, actives raise or lower the signal
Outline: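 After 24 hr of treatment at 0.39 to 200 uM, HepG2 cells take up 250 nM MitoTracker Red CMXRos for 30 min and are then fixed with 3.7% formaldehyde. Per-well images are quantified, and any change in either direction is scored against solvent.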

[8] = APR_HepG2_CellCycleArrest_72hr: Apredica 72-hour HepG2 Assay for Cell Cycle Arrest (AID 2282914); settings: high-content imaging, actives raise or lower the signal
Outline: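 Cell cycle arrest in HepG2 was scored from nuclear DNA content after 72 hr compound treatment (0.39–200 uM). Activity, either gain or loss, was fitted against the DMSO baseline.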

[9] = APR_HepG2_CellLoss_72hr: Apredica 72-hour HepG2 Assay for Cell Loss (AID 2282915); settings: high-content imaging
Outline: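 HepG2 cells exposed 72 h to compound at 0.39–200 uM (10 concentrations, duplicate) in 0.5% DMSO. Fixed with 3.7% formaldehyde and Hoechst 33342-stained. Imaged at 20x; nuclear count gives cell number, fitted bidirectionally versus DMSO.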

[10] = APR_HepG2_P-H2AX_72hr: Apredica 72-hour HepG2 Assay for H2AX Phosphorylation (AID 2282916); settings: imaging, actives raise or lower the signal;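 also: phospho-histone H2A.x immunostain intensity per cell marking DNA damage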
Outline: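 Human hepatoma HepG2 cells are dosed across ten concentrations (0.39 to 200 uM, 0.5% v/v DMSO) and incubated 72 hr. Phospho-histone H2A.x is then detected by antibody staining alongside c-Jun and Hoechst, and quantified by automated fluorescence imaging.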

[11] = APR_HepG2_MitoMembPot_72hr: Apredica 72-hour HepG2 Assay for Mitochondrial Membrane Potential (AID 2282917); settings: imaging, actives raise or lower the signal
Outline: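 HepG2 cells dosed 72 hr with compound at 0.39–200 uM in duplicate, 0.5% v/v DMSO final. Mitochondria stained with 250 nM MitoTracker Red CMXRos for 30 min before formaldehyde fixation, imaged by high-content fluorescence; bidirectional fit versus DMSO.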

[12] = APR_HepG2_MitoticArrest_72hr: Apredica 72-hour HepG2 Assay for Mitotic Arrest (AID 2282918); settings: high-content imaging, actives raise or lower the signal
Outline: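 Mitotic arrest in HepG2 is scored from phospho-histone H3 staining after 72 hr dosing across 0.39–200 uM, with DMSO at 0.5% v/v. Nuclei are identified by Hoechst 33342 and fluorescence intensity is quantified per cell.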

[13] = APR_HepG2_StressKinase_72hr: Apredica 72-hour HepG2 Assay for Stress Kinase (AID 2282921); settings: HepG2 stress kinase (phospho-c-Jun) imaging, actives raise or lower the signal
Outline: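 After a 72 h compound treatment spanning 0.39 to 200 uM, formaldehyde-fixed cells are labelled for phosphorylated c-Jun and nuclei, imaged by automated fluorescence microscopy, and activity is fitted in both directions relative to DMSO controls.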

[14] = APR_HepG2_MitoMass_72hr: Apredica 72-hour HepG2 Assay for Mitochondrial Mass (AID 2282924); settings: high-content imaging, actives raise or lower the signal;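 also: MitoTracker Red CMXRos stain intensity per cell imaged as mitochondrial mass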
Outline: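 Read-out: MitoTracker Red fluorescence intensity from automated imaging (20x, six fields per well) in human HepG2 liver cells. Dosing ran 72 hr, 0.39–200 uM, 0.5% DMSO; bidirectional curve fitting versus DMSO baseline.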

[15] = APR_HepG2_NuclearSize_72hr: Apredica 72-hour HepG2 Assay for Nuclear Size (AID 2282925); settings: high-content imaging, actives raise or lower the signal
Outline: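 Read-out: nuclear diameter from Hoechst 33342 images (ArrayScan, 20x, six fields/well), via cell-cycle image analysis. HepG2 were dosed 0.39–200 uM for 72 hr in 0.5% DMSO. Bidirectional fit relative to DMSO.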

[16] = ATG_CRE_CIS: Attagene CIS-FACTORIAL HepG2 Assay for human cAMP Responsive Element (CRE) binding protein 3 (AID 2282926); settings: HepG2 CRE cis-reporter, Attagene multiplexed mRNA; actives raise or lower the signal
Outline: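 Cells carrying cis-regulated reporter constructs respond through their own endogenous factors. After 24 h treatment, RNA is reverse-transcribed, amplified, labelled and sized by capillary electrophoresis; up- and down-regulation are both scored against vehicle.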

[17] = APR_HepG2_StressKinase_24hr: Apredica 24-hour HepG2 Assay for Stress Kinase (AID 2282922); settings: HepG2 stress kinase (phospho-c-Jun) imaging, actives raise or lower the signal
Outline: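 Read-out: phospho-c-Jun immunofluorescence (Cy3 secondary) quantified by high-content imaging at 20x, nuclei defined by Hoechst 33342. Human HepG2 liver cells dosed 24 hr, 0.39–200 uM, DMSO 0.5% v/v; gain or loss of signal fitted relative to DMSO.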

[18] = APR_HepG2_p53Act_72hr: Apredica 72-hour HepG2 Assay for p53 Activation (AID 2282923); settings: high-content imaging, actives raise or lower the signal;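 also: average cellular p53 protein immunofluorescence intensity in HepG2 cells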
Outline: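 Imaging-based endpoint: after 72 hr compound exposure (up to 200 uM, 0.5% DMSO), fixed and permeabilized monolayers were labelled with anti-p53 antibody and imaged; signal change in either direction was fitted relative to DMSO controls.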

[19] = APR_HepG2_P-H2AX_24hr: Apredica 24-hour HepG2 Assay for H2AX Phosphorylation (AID 2282920); settings: high-content imaging, actives raise or lower the signal
Outline: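 Signal comes from a FITC-labeled secondary detecting phospho-histone H2A.x in fixed HepG2 cells, quantified by automated imaging at 20x. Dosing ran 24 hr across 0.39–200 uM with 0.5% v/v DMSO.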

Measured: AC50

CSC(C)(C)C=NO
not listed: [17] | [18] | [19]
inactive: all other assays above

CCCCN(CCCC)N=O
not listed: [19]
inactive: all other assays above

[N-]=[N+]=[N-]
not listed: [17] | [19]
inactive: all other assays above

COCCOCCO
not listed: [17] | [18] | [19]
inactive: all other assays above

Nc1cc2c3c(c1)C(c1ccccc1)=N[C@@H](NC(=O)c1cccnc1)C(=O)N3CC2
not listed: [17] | [18] | [19]
inactive: all other assays above

ClC1=C(Cl)C2(Cl)C3C(Cl)C(Cl)CC3C1(Cl)C2(Cl)Cl (stereo not given)
active: [2] 27.8 µM | [4] 69.4 µM | [5] 156 µM | [6] 65.1 µM | [7] 48.9 µM | [9] 60.9 µM | [10] 108 µM | [11] 27.1 µM | [12] 53.5 µM | [13] 109 µM | [18] 98.4 µM | [14] 136 µM
inactive: [1] | [3] | [8] | [15] | [16]

CCCN(CCC)c1c([N+](=O)[O-])cc(C(C)C)cc1[N+](=O)[O-]
active: [2] 49 µM | [4] 32.6 µM | [7] 42.9 µM | [8] 35.4 µM | [9] 43.1 µM | [10] 52.1 µM | [11] 46.9 µM | [12] 31.6 µM | [18] 44.1 µM | [14] 40.9 µM
inactive: [1] | [3] | [5] | [6] | [13] | [15] | [16]

CCNc1nc(Cl)nc(NC(C)(C)C)n1
active: [1] 28 µM
not listed: [17] | [18] | [19]
inactive: all other assays above

CCOP(=S)(OCC)SCSCC
active: [1] 19.7 µM | [2] 114 µM | [8] 111 µM
not listed: [17] | [18] | [19]
inactive: all other assays above

Cc1ccc(N)cc1N
not listed: [17] | [19]
inactive: all other assays above

O=[N+]([O-])c1ccccc1
not listed: [17] | [19]
inactive: all other assays above

O=C(O)C(Cl)Cl
not listed: [17] | [18] | [19]
inactive: all other assays above

CCOP(=S)(Oc1ccc([N+](=O)[O-])cc1)c1ccccc1 (stereo not given)
active: [4] 41.1 µM | [9] 27.7 µM
not listed: [17] | [18]
inactive: all other assays above

c1ccc(OP(Oc2ccccc2)Oc2ccccc2)cc1
active: [12] 113 µM
not listed: [17] | [19]
inactive: all other assays above

CC(Cc1ccc(OCC(=O)O)cc1)NCC(O)c1csc(C(F)(F)F)n1 (stereo not given)
not listed: [17] | [19]
inactive: all other assays above
